Results: PubChem BioAssay AID504332 (National Center for Advancing Translational Sciences (NCATS), 2011)
About 31,000 (8.9%) of roughly 350,000 compounds were called active. Not shown: some 15% with an inconclusive outcome. Calls follow the shape of the dose curve; as a rule, active = well fitted inhibition curve with a large enough effect; inconclusive = small, poorly fitted or top-dose-only effect; inactive = no such curve, though single readings can be large or run the other way. What follows is part of a selection rich in actives, with near analogues and random picks from the rest.

Target: Histone-lysine N-methyltransferase EHMT2 (Homo sapiens) (UniProt Q96KQ7)
Test: qHTS Assay for Inhibitors of Histone Lysine Methyltransferase G9a; also: nearly all actives have a fitted effect of over 75% in size
Conditions: G9a H3K9 monomethylation, AlphaScreen, 2 h; series mostly up to 59 µM; activity, negative = inhibition: at the top concentration
Summary of the method: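 Quantitative HTS format: methyltransferase activity on a biotin-tagged H3K9 peptide is measured by AlphaScreen, using a rabbit anti-monomethyl-H3K9 antibody with streptavidin donor and anti-IgG acceptor beads. Final levels are 20 nM enzyme, 500 nM peptide, 20 uM SAM; 2 h RT.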
% is scaled to controls: 0 for no effect and ±100 for the full control effect; potency is read from the fitted curve at half-maximal effect.

Sequence of Histone-lysine N-methyltransferase EHMT2 (Homo sapiens) (Q96KQ7 913-1193 limits assumed): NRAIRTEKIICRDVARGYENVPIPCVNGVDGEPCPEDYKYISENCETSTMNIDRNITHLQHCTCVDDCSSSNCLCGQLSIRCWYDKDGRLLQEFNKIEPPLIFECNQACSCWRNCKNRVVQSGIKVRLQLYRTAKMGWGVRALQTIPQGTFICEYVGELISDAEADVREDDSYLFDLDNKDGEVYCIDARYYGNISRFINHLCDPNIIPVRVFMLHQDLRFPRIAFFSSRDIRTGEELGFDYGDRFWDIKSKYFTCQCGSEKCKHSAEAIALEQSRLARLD

SMILES	activity, negative = inhibition	Potency
Cc1ccccc1-c1nc(CS(=O)(=O)CC(=O)Nc2cc(Cl)cc(Cl)c2)c(C)o1	-2.38% (inactive)	–
CCOc1ccc(NS(=O)(=O)c2ccc(Cl)c(C(=O)N(C)Cc3cccnc3)c2)cc1	9.93% [at 12.7 µM] (inactive)	–
CC(C)C(=O)OCC(=O)Nc1ccc2c(c1)CCC2	-28.4% (inactive)	–
CCOC(=O)c1ccc(NC2=CC(c3ccc(OCC)cc3)N(c3ccc(C(=O)OCC)cc3)C2=O)cc1 (configuration not stated)	-41.8% (inactive)	–
CCCCCCCNC(=O)C1(CC2CC(c3cccc(Br)c3)=NO2)CCN(C(=O)c2cc(OCC)c(OCC)c(OCC)c2)CC1 (configuration not stated)	-31.9% [at 2.33 µM] (inactive)	–
COc1ccc(Cc2nnc(NS(=O)(=O)Cc3ccccc3)s2)cc1	-8.52% (inactive)	–
O=S(=O)([N-]c1nc2ccccc2nc1-[n+]1ccc(Cc2ccccc2)cc1)c1ccc(Br)s1	–	11.2 µM (active)
CC1CN(C(=S)SCC(=O)c2ccccc2)CC(C)O1 (configuration not stated)	–	1.78 µM (active)
Cc1ccsc1C(=O)OCC(=O)Nc1cccc(F)c1	19.6% [at 12.7 µM] (inactive)	–
Cc1ccc(OCC(=O)Nc2ccccc2C(=O)NC2CC2)cc1C	35% [at 102 µM] (inactive)	–
Cc1ccc(CSCC2Nc3ccc(C(=O)N4CCN(c5ccc(F)cc5)CC4)cc3NC2=O)cc1 (configuration not stated)	–	2.24 µM (active)
COc1ccc(CCNc2ncnc3c2cnn3-c2ccc(C)cc2)cc1	5.54% (inactive)	–
Cc1ccccc1CN1CCN(CC(=O)NCc2ccccn2)C1=O	5.93% (inactive)	–
CCn1ccnc1CNC(=O)CC1C(=O)NCCN1CCCc1ccccc1 (configuration not stated)	39.1% [at 102 µM] (inactive)	–
Cc1ncc(CO)c(/C=N/NC(=O)c2cccc(S(=O)(=O)N3CCCC3)c2)c1O	25% [at 102 µM] (inactive)	–
Cc1ccc(Oc2ccc(N)cc2)cc1	–	50.1 µM (active)
COc1cccc(/C=C2\Sc3ccc(C(=O)NCC4CCCO4)cc3N(C)C2=O)c1 (configuration not stated)	5.24% [at 102 µM] (inactive)	–
CN(C)C(CNC(=O)c1ccc(OCc2cn3ccccc3n2)cc1)c1ccco1 (configuration not stated)	-7.88% (inactive)	–
CCOC(=O)c1ccccc1NC(=O)CC1Nc2ccccc2NC1=O (configuration not stated)	-4.54% (inactive)	–
Cc1ccc(S(=O)(=O)CC(=O)Nc2nnc(C)s2)cc1	-6.86% [at 102 µM] (inactive)	–
CCCC(=O)Nc1ccc(C(=O)NCCCn2ccnc2)cc1	19.1% (inactive)	–

SMILES	activity, negative = inhibition	Potency
COc1cccc(NC(=S)NCc2ccco2)c1	-8.68% (inactive)	–
N#Cc1ccc(C2N=C(c3ccccc3)NO2)cc1 (configuration not stated)	13.3% [at 102 µM] (inactive)	–
Cc1ccc2cccc(NC(=O)c3ccc(OC(C)C)cc3)c2n1	4.14% (inactive)	–
CCOC(=O)C1CCN(C(=O)/C=C/c2cc(OC)c(OC)c(OC)c2)CC1	15.1% (inactive)	–
Cc1c(Cl)cnc(NC(=O)COC(=O)c2ccc(S(=O)(=O)NCc3ccco3)cc2)c1Cl	–	44.7 µM (active)
CCOc1cc(-c2nnc(SCC(=O)NC3CCCC3)nc2-c2ccc(OC)c(OCC)c2)ccc1OC	–	11.2 µM (active)
O=C(Oc1cccc(C(=S)N2CCOCC2)c1)c1cccc(Cl)c1	-2.25% [at 102 µM] (inactive)	–
COc1ccccc1CSc1ncc(-c2ccc([N+](=O)[O-])cc2)[nH]1	–	8.91 µM (active)
O=C(CN1CCCSc2ccccc21)N1CCN(S(=O)(=O)c2cccc(F)c2)CC1	15.4% [at 12.7 µM] (inactive)	–
CCOC(=O)C(Cc1ccc(N)cc1)N1C(=O)c2ccccc2C1=O (configuration not stated)	–	50.1 µM (active)
O=C(CNc1ccccc1N1CCCC1=O)Nc1cc(Cl)ccc1-n1cncn1	-39.6% [at 102 µM] (inactive)	–
COC(=O)C1CCN(C(=O)c2ccc3oc(Cc4ccc(Cl)cc4)nc3c2)CC1	25.1% [at 102 µM] (inactive)	–
CC(C)(C)OC(=O)N1CCC(c2c(C(=O)NCc3ccccn3)cnn2-c2ccc(F)cc2)CC1	51.9% (inactive)	–
CC(=O)c1ccc(NC(=O)c2nc3nc(C)cc(C(F)F)n3n2)cc1	5.77% (inactive)	–
Cc1cc([N+](=O)[O-])ccc1NC(=O)c1ccc(NC(=O)C(C)C)cc1	-4.16% [at 102 µM] (inactive)	–
Brc1ccc(C2=CC(c3ccco3)n3ncnc3N2)cc1 (configuration not stated)	–	12.6 µM (active)
COc1ccc(CNC(=O)Cc2coc3ccc(C(C)C)cc23)cc1	12% (inactive)	–
CC(=O)c1cccc(NC(=O)CSc2nc3c(c(=O)[nH]2)CCC3)c1	-8.01% (inactive)	–
CC(=O)Nc1ccc(S(=O)(=O)N2CCn3cccc3C2C)cc1 (configuration not stated)	-104% [at 12.7 µM] (inactive)	–
CCCC(=O)N1CCN(c2nnc(-c3ccc(C)cc3)c3ccccc23)CC1	-4.7% [at 102 µM] (inactive)	–
NS(=O)(=O)c1ccc(CNC(=O)c2cccc(Oc3ccccc3)c2)cc1	12% [at 102 µM] (inactive)	–

SMILES	activity, negative = inhibition	Potency
CCC(=O)N1CCc2cc(CNS(=O)(=O)c3ccc(Br)s3)ccc21	1.92% (inactive)	–
O=C(NCCc1ccccc1)c1ccc2c(c1)N(Cc1ccc(F)cc1)C(=O)c1ccccc1S2(=O)=O	-0.301% (inactive)	–
O=C(c1cccs1)N(C(=O)c1cccs1)c1ccccn1	2.68% (inactive)	–
Cc1c(NC(=O)c2cc(=O)c3ccccc3o2)c(=O)n(-c2ccccc2)n1C	2.29% (inactive)	–
O=C(CN1CCCCCC1)Nc1ccc(Br)cc1Br	105% [at 102 µM] (inactive)	–
S=c1[nH]nc(-c2ccccc2)n1/N=C/c1c[nH]c2ccccc12	–	1.58 µM (active)
COc1cc(OC)cc(C(=O)Nc2ccc3nc(Nc4cccc(C(F)(F)F)c4)cc(C)c3c2)c1	-2.07% (inactive)	–
COC(=O)c1sc(NC(=O)COC(=O)C2CCC2)c(C(=O)OC)c1C	11.6% [at 102 µM] (inactive)	–
CC(Sc1nnc(COc2ccccc2)n1-c1ccccc1)C(=O)O (configuration not stated)	9.68% [at 0.501 µM] (inactive)	–
COc1cc(Br)c(-c2sc(Nc3ccccc3)n[n+]2-c2ccccc2)cc1OC	–	28.2 µM (active)
O=C(CN1C(=O)S/C(=C\c2ccccc2Cl)C1=O)NC1C=CS(=O)(=O)C1 (configuration not stated)	25.3% [at 102 µM] (inactive)	–
COc1ccc2cc(-c3nc(Cl)c4c5c(sc4n3)CC(C)CC5)c(=O)oc2c1 (configuration not stated)	8.14% (inactive)	–
Cc1cc(NC(=O)Cn2nc(C(F)(F)F)c3c2CCCC3)no1	2.94% (inactive)	–
CC1(C)Cc2c(C#N)c(SCc3nc4ccccc4[nH]3)nc(N3CCOCC3)c2CO1	–	39.8 µM (active)
Cc1ccccc1NC(=O)Cc1nc(COC(=O)c2ccc(C(F)(F)F)cc2)cs1	5.04% [at 12.7 µM] (inactive)	–
Cc1ccc(-c2csc(NC(=O)C3=COCCO3)n2)cc1C	–	56.2 µM (active)
CCOC(=O)c1c(C)[nH]c(C)c1S(=O)(=O)N1CCC(C(=O)Nc2ccc(C)c(Cl)c2)CC1	-2.96% (inactive)	–
CC(=O)Nc1cccc(C(=O)Nc2nc(C)cs2)c1	24.9% [at 102 µM] (inactive)	–
Cc1csc(=NC(=O)c2ccccc2)n1CCO	-1.86% (inactive)	–
CCCOc1ccc(C(=O)Nc2ccc3oc(-c4cccc(Cl)c4Cl)nc3c2)cc1	-29.8% (inactive)	–
